From PubChem BioAssay (Tox21) come the findings set out here.

Test [1] is described as follows: qHTS assay to identify small molecule antagonists of the estrogen related receptor (ERR) signaling pathway from Tox21 library - cell viability counter screen (AID 1224834). Also: nearly all actives have a fitted effect of over 30% in size. The procedure, abridged: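 In this quantitative HTS format, ERR cells receive compounds in DMSO and are incubated for 17.5 h at 37 C. Live-cell protease activity is then detected with CellTiter-Fluor.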

The nature of test [2]: qHTS assay to identify small molecule agonists of the constitutive androstane receptor (CAR) signaling pathway - cell viability counter screen (AID 1224836). Also: nearly all actives have a fitted effect of over 45% in size. The procedure, abridged: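 Double-stable HepG2 hepatoma cells (hCAR plus CYP2B6-2.2kb) are treated for 23 h at 37 C with test compounds in 15-point concentration series. PK11195 at 0.75 uM final is co-added. Cell viability is quantified by CellTiter-Fluor.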
For orientation: qHTS replaces the single test concentration by a dilution series.

Test [3] can be described thus: qHTS assay to identify small molecule antagonists of the constitutive androstane receptor (CAR) signaling pathway - cell viability counter screen (AID 1224837). Also: nearly all actives have a fitted effect of over 45% in size. The essentials: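 In quantitative HTS format, compounds at 15 concentrations were applied to HepG2 cells double-transfected with hCAR and CYP2B6-2.2kb under 50 nM CITCO stimulation; live-cell protease activity was read after 23 hr via CellTiter-Fluor.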

Test [4] deals with Nuclear receptor subfamily 1 group I member 3 (Homo sapiens) (UniProt Q14994). Kind of test: qHTS assay to identify small molecule antagonists of the constitutive androstane receptor (CAR) signaling pathway (AID 1224838). Also: nearly all actives have a fitted effect of over 40% in size. Also: potency is read from the fitted curve at half-maximal effect. The essentials: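 CITCO-stimulated (50 nM final) HepG2 cells stably transfected with hCAR and CYP2B6-2.2kb luciferase were exposed to compounds at 15 concentrations for 24 h at 37 C/5% CO2. A luciferase reagent was added and luminescence recorded after 30 min.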
Chain of Nuclear receptor subfamily 1 group I member 3 (Homo sapiens) (Q14994 whole entry, looked up): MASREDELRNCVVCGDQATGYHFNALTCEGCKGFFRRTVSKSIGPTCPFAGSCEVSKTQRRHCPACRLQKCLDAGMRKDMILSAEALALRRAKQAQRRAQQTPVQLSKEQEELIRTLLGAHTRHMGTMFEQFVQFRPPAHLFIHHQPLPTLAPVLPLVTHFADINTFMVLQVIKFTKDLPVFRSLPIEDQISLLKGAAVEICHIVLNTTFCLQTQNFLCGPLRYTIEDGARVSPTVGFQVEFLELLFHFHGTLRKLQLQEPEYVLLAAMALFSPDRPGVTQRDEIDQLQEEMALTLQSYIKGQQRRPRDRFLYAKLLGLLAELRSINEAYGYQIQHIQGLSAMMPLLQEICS

Test [5] has the same target. Description: qHTS assay to identify small molecule agonists of the constitutive androstane receptor (CAR) signaling pathway (AID 1224839).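 Also: HepG2 cells stably carrying human CAR and a CYP2B6 luciferase reporter; nearly all actives have a fitted effect of over 15% in size.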 The procedure, abridged: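 Readout: firefly luciferase luminescence via ONE-Glo. System: HepG2 double-stable for hCAR and CYP2B6-2.2kb. Conditions: 15-point compound titration, PK11195 at 0.75 uM final, 24 h incubation.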
A short description of test [6]: qHTS assay to identify small molecule antagonists of the estrogen related receptor signaling pathway with the pleiotropic PPARgamma coactivator (PGC) from Tox21 10K library - cell viability counter screen (AID 1224840; active = well fitted cell-killing curve with a large enough effect in the repeat runs, not every such curve was filed as active; also: nearly all actives have a fitted effect of over 40% in size). The procedure, abridged: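 Viability counter screen, PGC/ERR cells: 17.5 h compound exposure at 37 C, CellTiter-Fluor fluorescence endpoint.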
Test [7] is described as follows: qHTS assay to identify small molecule antagonists of the estrogen related receptor signaling pathway with the pleiotropic PPARgamma coactivator (PGC) from Tox21 10K library (AID 1224841; call rule not given here; also: actives are mostly falling curves and most rising ones were filed inactive; nearly all actives have a fitted effect of over 50% in size). The procedure, abridged:
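In the PGC/ERR line, DMSO solutions of test chemicals are pin-delivered to 2,000 cells/well six hours after dispensing. Following eighteen hours' incubation, One-Glo reagent is added and luminescence recorded.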

The nature of test [8]: qHTS assay to identify small molecule agonists of the estrogen related receptor signaling pathway with the pleiotropic PPARgamma coactivator (PGC) from Tox21 10K library (AID 1224842). Also: nearly all actives have a fitted effect of over 15% in size. The essentials:
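PGC/ERR reporter cell line, 2,000 cells per well, incubated 6 h at 37 C before 23 nL compound in DMSO was added. After 18 h at 37 C, One-Glo luminescence read following 30 min at room temperature.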

Test [9] is described as follows: qHTS assay to identify small molecule agonists of the hypoxia (HIF-1) signaling pathway - cell viability counter screen (AID 1224844; calls by dose curve; also: nearly all actives have a fitted effect of over 50% in size; also: potency is read from the fitted curve at half-maximal effect). The procedure, abridged:
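Same wells as the HIF-1 reporter screen; ME-180 cells carrying HRE-bla, 17 hr treatment at 37C; CellTiter-Glo luminescence read after 30 min at room temperature.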

Test [10] can be described thus: qHTS assay to identify small molecule agonists of H2AX (AID 1224845; active = well fitted activation curve with a large enough effect in the signal ratio in the repeat runs, not every such curve was filed as active; the % refers to the signal ratio). The essentials:
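Wild-type CHO-K1 cells, plated overnight, exposed 3hr at 37C to 15 concentrations (0.76% DMSO final). Lysed, then HTRF anti-pH2AX (S139) cryptate and anti-H2AX-d2 antibodies, 24 hr room temperature; 665/620 nm emission read.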

Test [11] is described as follows: qHTS assay to identify small molecule antagonists of the estrogen related receptor (ERR) signaling pathway from Tox21 library (AID 1224848). Also: nearly all actives have a fitted effect of over 50% in size. Also: potency is read from the fitted curve at half-maximal effect. The procedure, abridged: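 Quantitative high-throughput format: ERR reporter cells (2,000/well) pre-incubated 6 h, treated 18 h at 37 C with compounds in DMSO alongside positive and negative controls, then read by ONE-Glo luminescence.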

A short description of test [12]: qHTS assay to identify small molecule agonists of the estrogen related receptor (ERR) signaling pathway from Tox21 library (AID 1224849; calls by dose curve; also: nearly all actives have a fitted effect of over 15% in size). As to conditions: ERR reporter cell line, ONE-Glo luciferase, 18 h; at 92.4 µM (top of the series) unless noted. The procedure, abridged: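 Reporter cells (ERR, NTP source) treated with Tox21 10K compounds 18 h, 37 C. Readout: ONE-Glo luminescence, 30 min RT.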

A short description of test [13]: qHTS RealTime-Glo MT Cell Viability Assay in HepG2 cells - 24 hour (AID 1224867). Also: nearly all actives have a fitted effect of over 50% in size. The essentials: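 HepG2 cells were seeded at 600 cells/well together with NanoLuc luciferase and a cell-permeant prosubstrate, preincubated 5 h at 37 C/5% CO2, then pin-dosed with compounds in DMSO. Nonlytic luminescence from viable cells was read at each time point.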
A short description of test [14]: qHTS RealTime-Glo MT Cell Viability Assay in HEK293 cells - 32 hour (AID 1224868). Also: nearly all actives have a fitted effect of over 50% in size. Also: potency is read from the fitted curve at half-maximal effect. The essentials:
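HEK293 cells were seeded at 600 cells/well together with NanoLuc luciferase and cell-permeant prosubstrate, preincubated 5 h at 37 C/5% CO2, then given compound in DMSO by pintool. Luminescence from viable-cell prosubstrate reduction was read repeatedly over 40 h.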

The nature of test [15]: A CellTox Green Cytotoxicity Assay to monitor cytotoxicity in HEK293 cells - 0 hour (AID 1224869). Also: nearly all actives have a fitted effect of over 50% in size. The procedure, abridged: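 Homogeneous no-lysis format: HEK293 cell suspension mixed with CellTox Green reagent, seeded, incubated 5 h at 37 C/5% CO2, then dosed by pintool with compound in DMSO.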
The nature of test [16]: qHTS RealTime-Glo MT Cell Viability Assay in HepG2 cells - 40 hour (AID 1224870). Also: nearly all actives have a fitted effect of over 50% in size. The essentials:
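HepG2 cells (600/well) mixed with RealTime-Glo MT reagent, settled 5 h at 37 C/5% CO2 before compound addition. Nonlytic NanoLuc luminescence from viable-cell prosubstrate reduction read repeatedly during 40 h treatment at 37 C.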

Test [17] in a line: qHTS assay to identify small molecule agonists of H2AX - cell viability counter screen (AID 1224847; calls by dose curve; also: top concentration of the series differs between compounds; nearly all actives have a fitted effect of over 30% in size). The procedure, abridged: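 For this counter screen, overnight-attached CHO-K1 cells received test compounds (15 concentrations, 0.76% DMSO final); 3 hr later at 37C, CellTiter-Glo reagent was added and luminescence recorded after 30 min at room temperature.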
Test [18] deals with Luciferin 4-monooxygenase (Photinus pyralis) (UniProt P08659). Kind of test: qHTS assay to identify small molecule inhibitors of firefly luciferase (AID 1224835). Also: nearly all actives have a fitted effect of over 25% in size. Also: potency is read from the fitted curve at half-maximal effect. The procedure, abridged:
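Biochemical qHTS: compounds run as interplate titrations against purified firefly enzyme, with D-luciferin and ATP each at its KM concentration. Light output recorded by CCD imaging.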

For test [19], the target named is Thyrotropin receptor (Homo sapiens) (UniProt P16473). Description: qHTS assay to identify small molecule agonists of the thyroid stimulating hormone receptor (TSHR) signaling pathway (AID 1224843; calls by dose curve; also: nearly all actives have a fitted effect of over 45% in size). The essentials:
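Agonist-mode screen: TSHR HEK293 cells received test chemicals for half an hour at room temperature, then HTRF cAMP detection reagents for one hour prior to fluorescence measurement. Each chemical ran as a 15-concentration series, triplicated.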

The nature of test [20]: qHTS assay to identify small molecule agonists of the hypoxia (HIF-1) signaling pathway (AID 1224846; active = well fitted activation curve with a large enough effect in the signal ratio in the repeat runs, not every such curve was filed as active; the % refers to the signal ratio). The essentials: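 In ME-180 cells bearing an HRE-bla construct, 17 h treatment with DMSO-dissolved compounds at 37C was followed by CCF4-AM loading to quantify reporter induction.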

Each structure is given as a SMILES string. Results filed as inconclusive are left out. Active and inactive are the calls of the source. Unless noted, calls follow the shape of the dose curve; as a rule, active = well fitted curve in the direction sought with a large enough effect in the repeat runs; inconclusive = weak or mixed curves; inactive = no such curve, though single readings can be large; an effect the other way counts as inactive or inconclusive.
% is scaled to controls: 0 for no effect and ±100 for the full control effect.

Chain of Luciferin 4-monooxygenase (Photinus pyralis) (P08659 whole entry, looked up): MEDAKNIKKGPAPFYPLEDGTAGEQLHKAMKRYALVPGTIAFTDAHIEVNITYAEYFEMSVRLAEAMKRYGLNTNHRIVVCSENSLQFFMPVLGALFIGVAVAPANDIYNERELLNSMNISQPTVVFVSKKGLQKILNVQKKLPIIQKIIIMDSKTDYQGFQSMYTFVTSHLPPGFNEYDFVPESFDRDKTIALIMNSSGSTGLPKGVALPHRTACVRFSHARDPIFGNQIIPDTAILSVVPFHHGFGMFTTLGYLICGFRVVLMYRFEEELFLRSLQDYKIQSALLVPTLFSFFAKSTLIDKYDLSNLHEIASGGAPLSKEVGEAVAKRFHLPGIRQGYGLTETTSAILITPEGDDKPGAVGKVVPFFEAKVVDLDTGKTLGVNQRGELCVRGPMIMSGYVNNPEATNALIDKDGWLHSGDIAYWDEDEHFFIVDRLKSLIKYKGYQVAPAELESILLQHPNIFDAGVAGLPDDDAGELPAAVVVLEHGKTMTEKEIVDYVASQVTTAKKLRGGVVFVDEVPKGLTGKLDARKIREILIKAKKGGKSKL
Chain of Thyrotropin receptor (Homo sapiens) (P16473 whole entry, looked up): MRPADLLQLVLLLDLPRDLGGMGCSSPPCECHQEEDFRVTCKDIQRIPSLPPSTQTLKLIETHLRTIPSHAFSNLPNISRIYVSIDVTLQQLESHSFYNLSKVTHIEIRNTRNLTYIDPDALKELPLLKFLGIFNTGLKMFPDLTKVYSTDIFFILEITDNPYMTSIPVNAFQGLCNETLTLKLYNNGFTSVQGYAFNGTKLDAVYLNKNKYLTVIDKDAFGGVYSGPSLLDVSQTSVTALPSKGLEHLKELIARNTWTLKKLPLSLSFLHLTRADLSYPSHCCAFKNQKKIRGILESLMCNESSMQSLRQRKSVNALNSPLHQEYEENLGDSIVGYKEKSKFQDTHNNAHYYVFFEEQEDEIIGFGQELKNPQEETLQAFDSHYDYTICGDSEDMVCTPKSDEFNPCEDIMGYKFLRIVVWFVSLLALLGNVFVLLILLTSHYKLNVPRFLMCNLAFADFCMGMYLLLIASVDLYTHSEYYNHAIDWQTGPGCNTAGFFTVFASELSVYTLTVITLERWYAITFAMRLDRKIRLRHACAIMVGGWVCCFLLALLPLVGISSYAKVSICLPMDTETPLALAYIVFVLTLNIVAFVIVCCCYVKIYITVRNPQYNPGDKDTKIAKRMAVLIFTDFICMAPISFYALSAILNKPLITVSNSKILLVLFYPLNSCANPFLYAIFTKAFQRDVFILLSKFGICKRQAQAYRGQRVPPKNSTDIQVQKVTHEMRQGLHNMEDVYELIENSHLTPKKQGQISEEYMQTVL

`Cc1cc(C)c(C2=C(OC(=O)CC(C)(C)C)C3(CCCC3)OC2=O)c(C)c1`: the Potency entry in test [1], in test [2], in [3], in test [4], in test [5] and in test [6] was “inactive” in each case. Moreover, the Potency result in test [7], in [8], in [9], in [10], in test [11] and in [13] was “inactive” throughout. Further, the Potency entry in test [14], in test [15] and in test [16] was “inactive” throughout. Further, the activity change, positive = activation in test [12] was -1.28% (inactive).

In the case of `CCCCCCCCCCCCCCC(Br)C(=O)O` (stereo not given), the Potency result in test [1], in test [2], in test [3], in test [4], in test [5] and in [6] was “inactive” in each case. For the same molecule, the Potency result in [10], in test [17], in test [13], in test [14], in test [15] and in test [16] was “inactive” throughout. The Potency in test [9] is 49 µM (active).

For the molecule `COc1ccc(/C(=C/C(=O)N2CCOCC2)c2ccc(Cl)cc2)cc1OC`, the Potency entry in [18], in test [2], in test [3], in test [4], in test [5] and in test [6] was “inactive” throughout. The Potency entry in [7], in [19], in [9], in test [10], in [17] and in test [11] was “inactive” each time. Further, the Potency entry in test [13], in test [15] and in test [16] was “inactive” in each case. The outcome in [20] was inactive. Further, the activity change, positive = activation in [12] was -10.9% (inactive).

Take `CC(=O)/C=C/c1ccc2c(c1)OCO2`: the Potency in [18] was 45 µM (active); in test [11], 43.5 µM (active). Also, the Potency entry in test [2], in test [3], in test [4], in test [5], in test [9] and in [13] was “inactive” in each case. The Potency entry in [16] is “inactive”. Besides, in [20], the outcome was inactive. In addition, the activity change, positive = activation in test [12] was -46.7% (inactive).

As to `CC(=O)O[C@H]1CC[C@@]2(C)C(=CC[C@@H]3[C@@H]2CC[C@]2(C)C(=O)CC[C@@H]32)C1`, the Potency result in [18], in [2], in test [3], in test [5], in [6] and in test [19] was “inactive” each time. The Potency result in test [13], in test [15] and in [16] was “inactive” each time. Further, the Potency in test [14] was 49 µM (active).

`O=[N+]([O-])c1ccc2ccc3cccc4ccc1c2c34`: the Potency entry in test [18], in test [2], in [3], in [5], in [6] and in [13] was “inactive” in each case. In addition, the Potency result in [14] is “inactive”. Further, in test [4], the Potency is 4.85 µM (active).
